175 sequences from publication PMC6212790, “How bacterial xenogeneic silencer rok distinguishes foreign from self DNA in its resident genome” can be followed below.

In all, about 33,000 sequences were measured (“e-score”: median about -0.038, highest 2% from about 0.33 on). The full list was thinned out, with the highest values kept by preference.

This experiment has as its target T1, GST-Rok-C97-191 (Bacillus subtilis subsp. subtilis str. …, UniProt O34857 97-191).
T1 sequence: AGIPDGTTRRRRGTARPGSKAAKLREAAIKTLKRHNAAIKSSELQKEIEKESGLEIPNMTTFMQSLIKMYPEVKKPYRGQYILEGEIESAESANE
Nature of the experiment: protein binding microarray; Rok is a gene silencer of Bacillus subtilis; high values mean tight binding. The settings on record: protein: recombinant; tags: GST (pTH5325, pDEST15-Magic modified); dsDNA, one strand shown. The gist of the method: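 Every oligonucleotide joins a 25-mer constant primer to a 35-mer variable part drawn from a de Bruijn sequence of order 10, so each non-palindromic 8-mer appears at least 32 times and each palindromic 8-mer 16 times. The preference for every 8-mer is reported as a unitless, rank-based enrichment score (E-score). This score spans 0.5 for the most favored 8-mer to −0.5 for the most disfavored.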
Take CATTATAC: the binding signal was 0.177 E-score.
Under GAAATTGC stands 0.239 E-score.
As for CATAGATA, the figure is 0.297 E-score.
As for AGTCGAGC, the figure is -0.0631 E-score; as for GAAATGTC, 0.165 E-score; as for CAGCCTTA, -0.151 E-score.
For GATATAGC, the binding signal is 0.0553 E-score.
Regarding GCACTTGA, the binding signal is -0.0251 E-score.
As for GTAGCTAC, the binding signal was 0.428 E-score.
As for TAGCTACA, the figure is 0.353 E-score.
As for CACGGAAG, the figure is 0.00148 E-score; as for GTGCAGTA, 0.196 E-score; as for GTTAAAAC, 0.0593 E-score.
Under CATATATG stands 0.306 E-score.
CTAGCAAC: the binding signal was 0.222 E-score.
Under ACTAAAAC stands 0.26 E-score; under ATTATACA, 0.333 E-score.
Under GAAGCTGA stands 0.014 E-score; under AGAAAATA, 0.342 E-score; under ACTAGAAG, 0.199 E-score.
As for AAATTATC, the binding signal was determined as 0.364 E-score.
Turning to ATAATGTC, the binding signal was 0.112 E-score.
As for AAATAGTC, the figure is 0.049 E-score; as for CTAGTTAC, 0.38 E-score.
Under ATTCTACC stands 0.467 E-score.
As for GTTTTATA, the figure is 0.122 E-score; as for ATAAATAT, 0.369 E-score; as for GGCGACAC, -0.0519 E-score.
On to ACATATGG, for which the binding signal was found to be 0.132 E-score.
Under ACGCCTTA stands 0.073 E-score; under AAATTCTA, 0.379 E-score.
As for CGGTAGTA, the figure is 0.391 E-score.
Under AATATAGC stands 0.349 E-score; under CGACCAAC, -0.152 E-score; under TATTCCCA, 0.217 E-score.
For AGACTACT, the binding signal came out at 0.198 E-score.
Under AAAATTAC stands 0.327 E-score; under TCGACTAA, 0.0796 E-score.
Under ACGGGACT stands 0.158 E-score.
As for AGCCCGCT, the figure is -0.168 E-score.
Consider CTTCTAGC, for which the binding signal turned out to be 0.138 E-score.
Regarding CGTTTCGA, the binding signal is -0.111 E-score.
Under AGAATCTA stands 0.322 E-score.
As for CCTGTATA, the figure is 0.157 E-score; as for ACAACTAC, 0.348 E-score.
As for CAGGCGAC, the figure is -0.00727 E-score; as for TGAAGTAA, 0.132 E-score; as for CAAAAGAG, -0.195 E-score.
On to ATGCTACC, for which the binding signal stood at 0.00967 E-score.
As for GTACTTTA, the figure is 0.344 E-score.
Under ATCCGTCC stands -0.186 E-score; under ATACTACA, 0.388 E-score; under CATATAGA, 0.144 E-score.
For GGTAGGTA, the binding signal came to 0.331 E-score.
As for GTATTATA, the figure is 0.388 E-score.
Turning to GTCTATCA, the binding signal was found to be -0.0797 E-score.
Take GTATTAAA: the binding signal was 0.158 E-score.
As for CTTAGCGC, the figure is 0.0409 E-score; as for ATTAGGAA, -0.056 E-score.
Under AGTAGTTG stands 0.393 E-score; under ACTAGTAC, 0.393 E-score.
Under GGGAAATA stands 0.229 E-score; under ATATACTC, 0.293 E-score.
As for AGAGCCAA, the binding signal amounted to -0.0861 E-score.
As for AACTATAA, the figure is 0.309 E-score.
Take AGGTAGTC: the binding signal is 0.0784 E-score.
For the sequence CGTCGAAA, the binding signal turned out to be 0.106 E-score.
As for CACTACTG, the figure is 0.0489 E-score; as for AGAGCTAA, 0.148 E-score; as for CAATGTAA, -0.0287 E-score.
As for AGTATACA, the figure is 0.178 E-score.
As for GAACGTCA, the figure is -0.14 E-score; as for ATTTGCTG, -0.0116 E-score; as for TCTAGAAA, 0.205 E-score.
As for ACGTTCAC, the binding signal amounted to 0.0772 E-score.
Under ACAAATAA stands 0.246 E-score; under ACAGATTA, 0.0434 E-score.
Under ATTGGTAA stands 0.258 E-score; under GATATACC, 0.153 E-score.
Consider CTTTCTAA, for which the binding signal is 0.1 E-score.
Under TGGTAGAA stands 0.468 E-score; under CACTAAAA, 0.299 E-score.
As for ACCTCTTA, the figure is 0.191 E-score.
Under GGCTACTA stands 0.0153 E-score; under GGGAAGGA, -0.18 E-score.
As for ACTCAAGA, the binding signal was determined as -0.0762 E-score.
Turning to ACCTACAT, the binding signal was 0.227 E-score.
As for AATTCACG, the figure is 0.127 E-score; as for AAAGATAA, 0.33 E-score.
Under GCTGTTTA stands 0.0646 E-score; under CCATCGGG, -0.172 E-score.
Under ACTTATAA stands 0.338 E-score.
Consider GGATATAC, for which the binding signal was 0.288 E-score.
Under CCGTTTAA stands -0.0736 E-score; under ATGATAGC, 0.15 E-score; under ACTAGTTG, 0.313 E-score.
Under AAAGTCTC stands 0.0451 E-score.
As for AGGAACCA, the figure is 0.128 E-score.
In the case of ACATAGAC, the binding signal is 0.0775 E-score.
As for ACTCTACC, the figure is -0.0607 E-score.
As for AAGTTTAA, the figure is -0.0234 E-score; as for AAATACCG, 0.37 E-score.
In the case of AGCTACAT, the binding signal amounted to 0.368 E-score.
As for GAACTACA, the figure is 0.252 E-score; as for AAAAAATG, -0.032 E-score.
Under CATATCTC stands 0.0436 E-score.
Turning to ATATACTG, the binding signal is 0.365 E-score.
Under GCGAGACC stands -0.114 E-score.
Turning to ATTAGTTA, the binding signal stood at 0.336 E-score.
Turning to ACCTATGC, the binding signal stood at -0.0256 E-score.
Under CTCGAAAC stands 0.104 E-score; under ACGCGGAA, -0.0676 E-score.
Under ATCAACCA stands -0.0125 E-score; under CTACATAG, 0.152 E-score; under AAAATATG, 0.271 E-score.
In the case of GCGGACGA, the binding signal was found to be -0.188 E-score.
Regarding CTATTTAA, the binding signal was found to be 0.14 E-score.
For the sequence AACATCCG, the binding signal was 0.0335 E-score.
Under TGCTACCA stands 0.099 E-score; under CCTAAATA, 0.155 E-score.
Under AAATAGTA stands 0.427 E-score.
For CTAAGTAG, the binding signal came out at 0.275 E-score.
Under ATTTTGTA stands 0.228 E-score; under AATTTCTC, 0.198 E-score; under GTACGCCA, -0.0805 E-score.
As for ATAGGTAA, the binding signal is 0.225 E-score.
Turning to GCTCGCAA, the binding signal stood at -0.145 E-score.
Under GGCTAGAA stands -0.162 E-score; under AAGTAAAA, 0.335 E-score; under TTAACTAA, 0.235 E-score.
As to GATTTGCC, the binding signal was -0.0374 E-score.
Under ACCACAGA stands 0.0469 E-score; under ACTACTCG, 0.159 E-score.
Under ATTGCTGG stands 0.137 E-score; under AGCTACAC, 0.169 E-score.
For AGTAATTG, the binding signal was found to be 0.31 E-score.
On to AAGTACAA, for which the binding signal was 0.349 E-score.
Consider AAATGGTT, for which the binding signal is 0.177 E-score.
Take AATTACTA: the binding signal was 0.43 E-score.
As for TGCTAGAA, the figure is 0.364 E-score.
Under ACCTATTC stands 0.0409 E-score; under AGTCTATC, -0.0937 E-score.
Under AATAGTAG stands 0.475 E-score; under GACTATCA, -0.147 E-score.
Regarding CCGACAAC, the binding signal amounted to -0.076 E-score.
As for GATAGTTA, the figure is 0.373 E-score; as for ACAGCAAG, -0.0495 E-score; as for TAAGTACA, 0.35 E-score.
Consider TAACAGTA, for which the binding signal is 0.342 E-score.
As for ACCTAGAA, the figure is 0.142 E-score; as for AGCTAGAA, 0.322 E-score; as for CATCTACC, 0.222 E-score.
For the sequence AATCAATA, the binding signal stood at 0.227 E-score.
As for CTTATTCC, the figure is 0.00112 E-score; as for AGTAGTCA, 0.259 E-score.
Consider GATTACTA, for which the binding signal was found to be 0.354 E-score.
As for GGAGTAAA, the figure is 0.000261 E-score; as for CGCTTCAC, -0.177 E-score.
As for GTACATAC, the figure is 0.172 E-score.
Under ACGTATAC stands 0.137 E-score; under TACTAGAA, 0.348 E-score.
For ATAGTTGC, the binding signal is 0.306 E-score.
Under AAAGTTAG stands 0.156 E-score.
Under ATATAGCC stands 0.135 E-score.
As for GAAGATAA, the figure is 0.224 E-score; as for CAATGTTA, 0.195 E-score.
As for AATGTAGA, the binding signal was 0.359 E-score.
As for CAGAAATA, the figure is 0.254 E-score.
As for CCGATATC, the figure is 0.0718 E-score; as for CATAGACA, -0.0183 E-score.
As for TACAAATA, the figure is 0.359 E-score; as for CAGGAATG, -0.083 E-score; as for ATATTATG, 0.0424 E-score.
Consider CGCACTGC, for which the binding signal was 0.0347 E-score.
As for ACTAAACT, the binding signal turned out to be 0.244 E-score.
